Test results: PubChem BioAssay AID686971 (National Center for Advancing Translational Sciences (NCATS), 2013)
The whole screen tested about 360,000 compounds, of which about 7,500 (2.1%) were called active. Another 8% or so got no clear call; they are omitted. Calls come from the whole dose curve; as a rule, active = well fitted cell-killing curve with a large enough effect; inconclusive = small, poorly fitted or top-dose-only effect, or effect the other way, or another doubt; inactive = no such curve, though single readings can be large or run the other way. Many of the other results were omitted from the sample, so actives are more common in it than they were.

Experiment: qHTS for induction of synthetic lethality in tumor cells producing 2HG: qHTS for the HT-1080-IDH1KD cell line;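 for activity, negative = toxicity: 0% = DMSO wells and -100% = cell-free medium wells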
Settings: HT-1080 IDH1 knockdown viability, ATP luminescence, 48 h; series mostly up to 46.1 µM; activity, negative = toxicity: at the top concentration
Outline: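 Viability of IDH1-knockdown HT-1080 fibrosarcoma cells was assessed by CellTiter-Glo after 48 h at 37 °C with titrated compound; concentration-effect curves were classified by fit quality and response size.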
Potency is the fitted concentration of half-maximal effect.

Row | SMILES | activity, negative = toxicity | Potency
1 | CCOC(=O)[C@]12CCCC=C1N(CCC1=CCCCC1)C(=O)[C@H](CC(=O)N1CCOCC1)C2 | -6.31% (inactive) | –
2 | C[C@H](CO)N1C[C@H](C)[C@@H](CN(C)C(=O)c2cnccn2)Oc2ncc(Br)cc2C1=O | 15.3% (inactive) | –
3 | CSc1nnc(NC(=O)c2nc(S(=O)(=O)Cc3ccc(C)cc3)ncc2Cl)s1 | – | 6.51 µM (active)
4 | COC(=O)[C@H](CCSC)NC(=O)Nc1ccc(OC)cc1 | – | inactive
5 | CCc1nc2c(OCc3ccccc3)cccn2c1N(C)C(=O)c1ccco1 | 6.84% (inactive) | –
6 | CCc1cc(C(=O)N(CC)CC(=O)Nc2c(F)cccc2F)sc1C | 1.16% (inactive) | –
7 | O=C1C=C(NS(=O)(=O)c2ccccc2)C(=O)c2ccccc21 | -20.1% (inactive) | –
8 | CC(=O)NCC(=O)NC1CCCc2c1cnn2-c1ccccc1F (stereo unspecified) | 4.51% (inactive) | –
9 | COCCNC(=O)c1cc2c(Br)ccc(Br)c2nc1N | -2.04% (inactive) | –
10 | CC(C)(C(=O)NO)c1ccccc1 | -20% (inactive) | –
11 | C[C@H]1COc2cc(N3CCSCC3)ccc2S(=O)(=O)N1 | 10.8% (inactive) | –
12 | O=C(c1cc(C2CCCCN2S(=O)(=O)c2ccccc2)on1)N1CCOCC1 (stereo unspecified) | 19.8% (inactive) | –
13 | CCOc1ccc(C(C)C)cc1S(=O)(=O)n1nc(C)cc1C | 6.39% (inactive) | –
14 | CN1CCN(C2Cc3ccc(Cl)cc3Sc3ccc(F)cc32)CC1 (stereo unspecified) | – | 13 µM (active)
15 | O=S(=O)([N-]c1nc2ccccc2nc1-[n+]1ccc(Cc2ccccc2)cc1)c1ccc(Br)s1 | – | 20.6 µM (active)
16 | CCCCC[C@H](C)N1C[C@@H](COCc2ccccc2)Oc2cc(N3CCC[C@@H]3CO)ccc2S1(=O)=O | 6.19% (inactive) | –
17 | CCOC(=O)c1cnn2c(SC)ncnc12 | 0.362% (inactive) | –
18 | Cc1nnc(NC(=O)CCCOc2ccccc2)s1 | 6.19% (inactive) | –
19 | Clc1cccc(N=C2NN=C(c3ccc4c(c3)OCCO4)CS2)c1 | – | 7.94 µM (active)
20 | CCOC(=O)C1CCCN(C(=O)c2ccc(N(C)C)cc2)CC1 (stereo unspecified) | 18.3% (inactive) | –
21 | CCN(CCN(C)C)C(=O)c1ccc2nc(C)c(N(C)C(=O)CCc3ccccc3)n2c1 | -0.559% (inactive) | –
22 | COc1ccc([C@H]2C[C@@H](n3cc(COC(=O)c4ccccc4)nn3)[C@H](O)CN2C(=O)c2cccs2)cc1 | -6.72% (inactive) | –
23 | CNS(=O)(=O)c1ccc2c(c1)[nH]c(=S)n2C | -8.8% (inactive) | –
24 | OC(c1ccccc1)c1nc(/C=C/c2ccc(C(F)(F)F)cc2)cs1 (stereo unspecified) | -4.08% (inactive) | –

Row | SMILES | activity, negative = toxicity | Potency
25 | Cc1nc(C(F)(F)F)ccc1C(=O)N1CCC1(C)C(=O)NS(=O)(=O)c1ccccc1Cl (stereo unspecified) | 0.87% (inactive) | –
26 | Clc1ccc(CN2CCN(/N=C/c3cccnc3)CC2)cc1 | 3.89% (inactive) | –
27 | CC1(C(=O)NS(=O)(=O)c2cccc(F)c2)CCN1C(=O)c1cccc2ccccc12 (stereo unspecified) | 1.27% (inactive) | –
28 | O=C(Nc1ccc(Cl)cc1)c1csc([C@H]2C[C@H](O)[C@@H](CO)O2)n1 | -8.66% (inactive) | –
29 | COc1cccc(C(NC(C)=O)c2nc(-c3cnc4ccccc4c3)cs2)c1 (stereo unspecified) | 3.84% (inactive) | –
30 | CCCNC(=O)C1(C)CCN(C(=O)c2ccc(F)cc2Cl)C1 (stereo unspecified) | 21.7% (inactive) | –
31 | Cc1ccc(C(=O)Nc2ccc(NC(=O)c3cccs3)cc2)c(C)c1 | – | 16.4 µM (active)
32 | COc1ccccc1CNC(=O)c1cc(-c2cc(F)ccc2OC)n[nH]1 | -19.4% (inactive) | –
33 | COc1ccc(S(=O)(=O)N[C@@H]2C=C[C@@H](CC(=O)N3CCc4ccccc4C3)O[C@@H]2CO)cc1 | 18.3% (inactive) | –
34 | O=C(COC(=O)CCc1c[nH]c2ccccc12)Nc1cccc(Cl)c1 | -0.919% (inactive) | –
35 | CC1(C)CN(CCc2ccccc2)C(=O)[C@H]1CC(=O)Nc1ccc(Br)cc1 | 8.18% (inactive) | –
36 | C[C@@H]1CN([C@H](C)CO)C(=O)c2cc(Br)cnc2O[C@@H]1CN(C)Cc1cncnc1 | -1.69% (inactive) | –
37 | CCOc1ccccc1NC(=O)Cn1nnc(C(=O)NCc2cccs2)c1N | – | 0.411 µM (active)
38 | COc1cccc(NC(=O)C2(C)CCN2C(=O)CCC2CCCC2)c1 (stereo unspecified) | -5.46% (inactive) | –
39 | CC1(C(=O)NS(=O)(=O)Cc2cccc(Cl)c2)CCN1C(=O)Cc1ccccc1 (stereo unspecified) | 0.537% (inactive) | –
40 | O=C(CSc1ccccc1)Nc1nnc(/C=C/c2ccccc2)s1 | – | 18.4 µM (active)
41 | CC(C)C[C@H]1CNC(=S)N1C[C@H]1CCCN1C[C@H](Cc1ccc(O)cc1)N1C[C@H](Cc2ccc(O)cc2)N(CC2CCCCC2)C1=S | – | 14.6 µM (active)
42 | Cc1ccc(C)c(S(=O)(=O)N2CCN(c3ncnc4sccc34)CC2)c1 | – | 4.61 µM (active)
43 | COc1cccc(OCC(=O)NCCS(=O)(=O)N2CCN(c3ccccc3)CC2)c1 | 10.8% (inactive) | –
44 | O=[N+]([O-])c1ccc(CN2CC(N3CCC(c4ccccc4)CC3)CS2(=O)=O)cc1 (stereo unspecified) | -9.12% (inactive) | –
45 | COc1cc(C=NC2CCCCC2)ccc1O | 0.126% (inactive) | –
46 | Cc1ccc(OS(=O)Nc2cccc3nccnc23)cc1 (stereo unspecified) | – | 11.2 µM (active)
47 | COc1ccc(/C=N/NC(=O)c2ccncc2)cc1CN1CCCc2ccccc21 | -7.69% (inactive) | –
48 | O=C1NC[C@H](CCCCN2CCN(CCc3ccccc3)C(=O)C2=O)N(CC2CCCCC2)C1=O | 19.7% (inactive) | –

Row | SMILES | activity, negative = toxicity | Potency
49 | NS(=O)(=O)c1ccc(CCNS(=O)(=O)c2cccc3cccnc23)cc1 | 7.47% (inactive) | –
50 | COc1ccc(C(C#N)=C2C=CC(=NO)c3ccccc32)cc1 | – | 0.517 µM (active)
51 | CN(C)C(=O)COC(=O)c1cccc(S(=O)(=O)N2CC3(C)CC2CC(C)(C)C3)c1 (stereo unspecified) | -3.59% (inactive) | –
52 | O=C(CCC(=O)N/N=C/c1ccc(Br)o1)N/N=C/c1ccc(Br)o1 | 7.46% (inactive) | –
53 | CS(=O)(=O)Nc1cccc(-c2cn3ccccc3n2)c1 | 2.25% (inactive) | –
54 | COC(=O)C[C@H]1C[C@@H]2c3cc(NC(=O)Nc4ccccc4)ccc3O[C@@H]2[C@@H](CO)O1 | 4.69% (inactive) | –
55 | O=C(NNC(=O)C1CCCC1)c1ccc(F)cc1 | 14% (inactive) | –
56 | Nn1cnnc1N/N=C/c1cc([N+](=O)[O-])c(Cl)cc1Cl | 1.7% (inactive) | –
57 | CCCC(O)(CCC)C(=O)NN(C(=O)CCl)c1cccc(C)c1 | – | 5.17 µM (active)
58 | O=C(CSc1nc(Nc2ccccc2)nc(N2CCOCC2)n1)Nc1cc(Cl)ccc1O | – | 18.4 µM (active)
59 | COc1ccc(C2CC(c3ccccc3)=NN2C(=O)COC(=O)COc2ccccc2)cc1 (stereo unspecified) | -0.202% (inactive) | –
60 | COc1ccccc1-n1c(SCC(=O)Nc2ccc(Cl)cc2)nc(O)c(Cc2ccccc2)c1=O | -24.8% (inactive) | –
61 | COC(=O)C[C@@H]1C=C[C@@H](NC(=O)c2cccnc2)[C@@H](CO)O1 | 8.29% (inactive) | –
62 | N#CCCN(C(=S)Nc1ccc(Cl)c(Cl)c1)C1CCCCC1 | -6.17% (inactive) | –
63 | O=C(Nc1ccc(Cl)cc1)c1csc([C@@H]2O[C@H](CO)[C@H](O)[C@H](O)[C@H]2O)n1 | 8.12% (inactive) | –
64 | CCc1nc2ccc(C(=O)N3CCC(O)(Cc4ccccc4)CC3)cn2c1N(C)C(=O)Cc1ccccc1 | 18.8% (inactive) | –
65 | N=C1C(c2nc3ccccc3[nH]2)=C(O)CN1NC(=O)c1c[nH]c2ccccc12 | 4.62% (inactive) | –
66 | O=C(COc1ccc(Br)cc1F)NC1CCN(Cc2ccccc2)CC1 | -5.88% (inactive) | –
67 | C[C@@H]1CN([C@@H](C)CO)C(=O)c2cc(Br)cnc2O[C@@H]1CN(C)C(=O)C1CCCCC1 | 19.4% (inactive) | –
68 | CC(C)c1ccc(CC(=O)N2CCC2(C)C(=O)NS(=O)(=O)c2ccc(C(C)(C)C)cc2)cc1 (stereo unspecified) | 6.81% (inactive) | –
69 | COc1ccccc1CN1CCN(C(c2ccccc2)c2ccccc2)CC1 | -3% (inactive) | –
70 | O=C(CCc1ccc(O)cc1)NN=Cc1cc(Br)ccc1O | – | 16.4 µM (active)
71 | Cc1ccccc1C(=O)Nc1ccccc1NC(=O)c1ccccc1C | 0.652% (inactive) | –
72 | COc1cccc(C(=O)Nc2ccc3nc4n(c(=O)c3c2)CCCCC4)c1 | -9.88% (inactive) | –

Row | SMILES | activity, negative = toxicity | Potency
73 | NC(=S)NN=Cc1ccc(OC(=O)COc2cc(Cl)c(Cl)cc2Cl)cn1 | – | 7.31 µM (active)
74 | CC(=O)N1CCN(Cc2cc(=O)oc3cc(C)ccc23)CC1 | -9.52% (inactive) | –
75 | Cc1ccc(C)n1NC(=O)c1ccc([N+](=O)[O-])cc1 | -6.65% (inactive) | –
76 | O=C(Nc1ccc2c(c1)CCC2)c1cccc(S(=O)(=O)N2CCN(c3ccc(F)cc3)CC2)c1 | -0.473% (inactive) | –
77 | CC(=O)N/N=C(\C)c1ccc(Br)cc1Br | 0.294% (inactive) | –
78 | O=C(CSc1ccc(Cl)cc1)NC1CC1 | 1.1% (inactive) | –
79 | COc1ccc(S(=O)(=O)N2CCC(C(=O)NCCC(=O)Nc3ccccc3OC)CC2)cc1 | 1.9% (inactive) | –
80 | Cc1ccccc1Nc1nc(-c2cccnc2)cs1 | 4.29% (inactive) | –
81 | CCOC(=O)C1=CC[C@@H](c2ccccc2)N(S(=O)(=O)c2ccc(C)cc2)[C@H]1c1ccc(CC)cc1 | -7.6% (inactive) | –
82 | CCOC(=O)[C@]12CCC=C1N(Cc1ccccc1)C(=O)[C@H](CC(=O)N1CCCC1)C2 | 2.61% (inactive) | –
83 | C[C@H]1CN(c2ccc(Br)cc2)C(=O)[C@@H]1CC(=O)Nc1ccc(Br)cc1 | -0.729% (inactive) | –
84 | O=[N+]([O-])c1ccc(C=Nc2ccc(Cl)cc2Cl)s1 | – | 11.2 µM (active)
85 | NS(=O)(=O)c1ccc(CCNc2nc(C(F)(F)F)nc3ccccc23)cc1 | -22.2% (inactive) | –
86 | CCOC(=O)COc1nc(C)cc(C(F)(F)F)c1C#N | 23.4% (inactive) | –
87 | CC(C)NC(=O)C1(C)CCCCCN1C(=O)c1ccc(-c2ccccc2)cc1 (stereo unspecified) | 11.9% (inactive) | –
88 | Cc1ccc(OCC(=O)Nn2cnc3ccccc32)cc1 | -17.9% (inactive) | –
89 | Cc1ccc(CCC(=O)Nc2ncc(Cc3cc(Cl)ccc3Cl)s2)o1 | – | 1.16 µM (active)
90 | COc1ccc(S(=O)(=O)N2CCN(CC(=O)N3CCNC3=O)CC2)cc1OC | 6.33% (inactive) | –
91 | CCN(CC)C(=O)C1=C(C)N(Cc2ccccc2)C(=O)C(CC(=O)NC(c2ccccc2)c2ccccc2)C1 (stereo unspecified) | -2.22% (inactive) | –
92 | O=C(NCCC1=CCCCC1)C1CCN(Cc2cnn(-c3ccccc3)c2-n2cccc2)CC1 | – | 25.9 µM (active)
93 | COc1cc(OC)c2c(-c3cccc(-c4cccc(N)c4)c3)cc(=O)oc2c1 | – | 5.17 µM (active)
94 | Cc1ccccc1OS(=O)(=O)c1cccc([N+](=O)[O-])c1 | 8.36% (inactive) | –
95 | Cc1ccc(S(=O)(=O)N2[C@@H](Cc3ccccc3)CO[C@H]2CC(=O)OCc2ccccc2)cc1 | -15.2% (inactive) | –
96 | O=[N+]([O-])c1c(NCCO)cc(Sc2nc3ccccc3s2)c2nonc12 | – | 3.16 µM (active)
